# SARS PLP yeast = SARS-CoV PLP inhibition in yeast. Potency, µM (titrated, usually from 32.9 µM), hits mostly activators. AID 485353. hit rate 0.19% among 330,000. S. cerevisiae expressing SARS-CoV PLpro, growth rescue; calls by dose curve; further: nearly all actives have a fitted effect of over 55% in size
# Sm TGR block = S. mansoni TGR enzyme inhibition; Q962Y6; hit rate 3% among 360,000; AID 485364; Potency, µM (top dose mostly 114 µM), usual class: inhibitors; purified TGR, DTNB reduction, TNB absorbance 405 nm; further: nearly all actives have a fitted effect of over 60% in size
#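 TGR 20 nM + NADPH 100 uM (dispensed conc.), cpd preinc 15 min RT; start with NADPH (500 uM addition) then DTNB (15 mM addition). Kinetic TNB absorbance, 405 nm filter. Four-parameter Hill fit across titration.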
# TbPYK inhibitor = inhibitors of Trypanosoma brucei pyruvate kinase | hit rate 0.12% among 410,000 | TbPYK enzyme, Kinase-Glo Plus ATP luminescence, 45 min | Potency, µM (doses to about 76.8 µM), usual class: inhibitors | AID 624173 | Q57TT1; further: nearly all actives have a fitted effect of over 50% in size
#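 Readout: single end-point luminescence (Kinase-Glo Plus, 10 min). Reaction conditions were TbPYK/substrate plus 130 uM ADP, 45 min at RT, pH 7.2 TEA buffer. No-enzyme wells served as controls, and data were normalized before concentration-response fitting.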
# RE007 growth inh = less growth of the S. pombe RE007 Vpr strain | S. pombe RE007 Vpr strain, BacTiter-Glo ATP luminescence, 24 h | Potency, µM (top dose mostly 92.2 µM), actives largely listed as inhibitors | hit rate 0.21% among 360,000 | AID 651644; active means well fitted falling curve with a large enough effect; inconclusive means small, poorly fitted or top-dose-only effect; inactive means no such curve, though single readings can be large or run the other way; further: nearly all actives have a fitted effect of over 50% in size
#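 Fission yeast strain RE007, carrying one chromosomally integrated HIV-1 vpr copy, was seeded at OD 0.01 in PMG+AL medium with 23 nL pinned compound. After 24 h at 30 °C and 99% humidity, viability was read by BacTiter-Glo luminescence.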
# LmPK inh = blocks Leishmania mexicana pyruvate kinase activity. purified LmPK, Kinase-Glo ATP luminescence, 1 h. hit rate 0.37% among 290,000. Q27686. Potency, µM (doses to about 57.5 µM), usual class: inhibitors. AID 1721
# Target sequence (Q27686 whole entry, looked up): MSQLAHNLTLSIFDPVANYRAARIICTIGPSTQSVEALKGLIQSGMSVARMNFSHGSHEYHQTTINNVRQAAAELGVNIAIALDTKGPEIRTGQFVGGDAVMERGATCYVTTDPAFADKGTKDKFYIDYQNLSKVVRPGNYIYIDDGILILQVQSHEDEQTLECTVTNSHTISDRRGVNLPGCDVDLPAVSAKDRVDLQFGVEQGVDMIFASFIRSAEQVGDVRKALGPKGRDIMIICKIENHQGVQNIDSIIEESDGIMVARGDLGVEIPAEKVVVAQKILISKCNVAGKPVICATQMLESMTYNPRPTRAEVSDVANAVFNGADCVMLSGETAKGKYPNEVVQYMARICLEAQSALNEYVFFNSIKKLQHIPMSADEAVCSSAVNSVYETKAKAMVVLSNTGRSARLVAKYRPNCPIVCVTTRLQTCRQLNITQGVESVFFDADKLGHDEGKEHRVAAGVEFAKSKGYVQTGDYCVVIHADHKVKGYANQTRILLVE
#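 In 50 mM imidazole pH 7.2 with 7 mM MgCl2, LmPK (0.1 nM) turned over PEP (0.5 mM) and ADP (0.1 mM) for 1 h at room temperature. Luciferase read-out of ATP.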
# NS1 inh = influenza NS1 inhibition; hit rate 0.4% among 270,000; Potency, µM (top dose mostly 46.1 µM); calls by dose curve; further: actives are rising curves; nearly all actives have a fitted effect of over 50% in size
#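 In this qHTS, NS1 from influenza A is expressed in budding yeast, where it slows growth. Cells are switched from glucose to 2% galactose medium (pH 6.0, -URA), treated with compound, and growth recovery is read at OD600.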
# A number is an active result; - = inactive; ? = inconclusive; . = not tested or not shown; [ ] = dose if it differs, or a comment. Sampled rows, rich in hits. Any-hit rate of the full collection: about 3.3%. Unless noted, the call rests on the fitted dose curve; in most records, active means well fitted curve in the direction sought with a large enough effect; inconclusive means small, poorly fitted or top-dose-only effect, or another doubt; inactive means no such curve, though single readings can be large; an effect the other way counts as inactive or inconclusive.
SMILES,SARS PLP yeast,Sm TGR block,TbPYK inhibitor,RE007 growth inh,LmPK inh,NS1 inh
Cc1ccc2nc(Cl)c3nnnn3c2c1,-,1.4µM,-,25µM,-,.
CCCSc1nnc2c(n1)OC(c1sccc1C)Nc1ccccc1-2 (configuration not stated),.,-,-,.,.,.
Cc1ccccc1/C=C/c1cccc[n+]1C,-,-,-,-,-,-
O=C(NCc1ccc(F)cc1)c1ccc(CS(=O)(=O)c2ccc(Cl)cc2)o1,.,-,-[15.4 µM],.,.,.
C#CCNC(=O)C1=C[C@@H](c2ccc3c(c2)OCO3)[C@H](CCCO)[C@@H](OCC)O1,-,45µM,-,-,-,-
Cc1ccc(S(=O)(=O)Nc2cccnc2Oc2ccc(Cl)cc2)cc1,-,-,-,-,-,-
CCOc1ccc(/C=C/C(=O)c2cc(Br)ccc(=O)c2O)cc1,-,28µM,-,-,-,-
C[n+]1ccccc1/C=C/c1ccc(C#N)cc1,-,45µM,?,-,-,-
CC(=O)Nc1ccc(Nc2nc(-c3sc(NC(C)=O)nc3C)cs2)cc1,-,-,-,-,-,-
CCCCNC(=O)CS(=O)Cc1nc(-c2cccc(C)c2)oc1C (configuration not stated),-,?,-,-,-,-
CCCCCC(=O)NC(NC(=S)N1CCOCC1)C(Cl)(Cl)Cl (configuration not stated),?,-,-,-,-,-
COc1ccc(N2C(=O)CC(N3CCCCC3)C2=O)cc1 (configuration not stated),-,32µM,-,18µM,-,.
COc1ccc(C2N3CC4(C)CN2CC(c2ccccc2)(C3)C4=O)cc1 (configuration not stated),.,-,-,.,.,.
O=C(c1cc2cc(F)ccc2[nH]1)N1CCN(C(=O)c2ccco2)CC1,-,39.8µM,-,-,-,-
O=C(CN1C(=O)CCSc2ccccc21)Nc1ccc(C(F)(F)F)cc1,.,-,-,.,.,.
CC(/C=C/c1ccccc1)=N\NC(=S)NC(C)C,-,-,-,-,-,-
CCN(CC)CCOCCOC(=O)C(CC)(CC)c1ccccc1 (tested in a mixture with another compound),.,.,-,.,.,.
CCN(C(=O)c1cccn(Cc2cccc(Cl)c2)c1=O)c1ccccc1,.,-,-,.,.,.
Cc1ccc(C(=O)N/C(=C\c2ccc(-c3ccccc3[N+](=O)[O-])o2)C(=O)NCCCN2CCOCC2)cc1,-,35.5µM,-,-,-,-
CCC(=O)Nc1cc(-c2nc3cc(C)cc(C)c3o2)ccc1C,.,-,-,.,.,.
Cc1onc(-c2ccccc2Cl)c1C(=O)Nc1ccc(CN2CCCC2)cc1,-,79µM,-,-,-,-
CCC1c2ccc(C)n2CCN1C(=O)Nc1ccc(F)cc1 (configuration not stated),-,10µM,-,-,-,?
COc1ccc2noc3c2c1C(=O)c1ccccc1-3,.,.,?,-,.,.
CCN1C=C(Cc2cccs2)C2=C(C1)C(c1cccs1)C(C#N)=C(N)O2 (configuration not stated),-,22µM,-,-,-,-
CN1[C@H]2CC(OC(=O)[C@H](CO)c3ccccc3)C[C@H]1[C@H]1O[C@H]12 (some centres not stated),.,.,-,.,.,.
SMILES,SARS PLP yeast,Sm TGR block,TbPYK inhibitor,RE007 growth inh,LmPK inh,NS1 inh
NCCCn1c(C(=O)c2cc(Cl)c(N)c(Cl)c2)c2ccccc2[n+]1[O-],-,35µM,-,-,.,.
O=S(=O)(NCC(c1ccco1)S(=O)(=O)c1cccs1)c1ccc(F)c(C(F)(F)F)c1 (configuration not stated),.,0.1µM,-,.,.,.
COc1cc([N+](=O)[O-])ccc1-c1ccc(C(=O)Nc2ccc(NC(C)=O)cc2)o1,-,20µM,?,-,-,?
CCOC(=O)C1CCCN(C2CC(=O)N(c3cccc(C)c3)C2=O)C1 (configuration not stated),-,25.1µM,-,25.1µM,-,-
CC(C)c1ccc(C2c3c(oc4ccc(Cl)cc4c3=O)C(=O)N2CCCN2CCOCC2)cc1 (configuration not stated),.,-,-,.,.,.
COCCOC(=O)c1c(C)oc2c1cc(NS(=O)(=O)c1ccc(Cl)c(C)c1)c1ccccc12,.,-,-,.,.,.
O=C(O)CSc1cc(NS(=O)(=O)c2ccc(Br)cc2)c2ccccc2c1O,-,5.62µM,?,-,3.55µM,-
CCCCn1nnnc1C(c1ccccc1)N1CCN(C/C=C/c2ccccc2)CC1 (configuration not stated),.,.,-,-,.,.
O=C1c2cccc3c(O)ccc(c23)C(=O)N1c1ccc(Cl)cc1,-,25µM,-,-,-,-
CNC(=O)CC12CC3CC(CC(C3)C1)C2,?,-,-,-,-,-
CCN(CC)C1CC(=O)N(c2cccc(C)c2)C1=O (configuration not stated),-,3.55µM,.,.,-,-
COc1cc2cc(c1Cl)N(C)C(=O)C[C@H](OC(=O)C(C)C)[C@]1(C)O[C@@H]1[C@@H](C)[C@H]1C[C@](O)(NC(=O)O1)[C@@H](OC)/C=C\C=C(\C)C2,.,.,.,.,.,-
CO[C@@]1(NC(=O)CSC[C@@H](N)C(=O)O)C(=O)N2C(C(=O)O)=C(CSc3nnnn3C)CS[C@@H]21,.,.,-,.,.,.
Cc1ccc(NC(=O)c2c(C)oc3ccc(O)c(CN4CCCCCC4)c23)cc1,.,-,-,.,.,.
Cc1ccc(S(=O)(=O)Nc2cc(Cl)c(O)c3ncccc23)cc1,?,15.8µM,-,?,-,-
O=C(O)COc1ccccc1C(Nc1cccnc1)c1cc(Cl)c2cccnc2c1O (configuration not stated),?,1µM,-,-,-,.
CCN1CCN(C(c2cccc(Cl)c2)c2c(O)cc(C)n(CCOC)c2=O)CC1 (configuration not stated),.,5.6µM,-,.,.,.
COc1ccc2nc3ccccc3nc2c1N,-,?,-,?,?,-
O=C(O)c1ccc(Cl)c2c1C1C=CCC1C(c1ccccn1)N2 (configuration not stated),-,?,.,.,-,-
CCN(CC(=O)NCc1ccc(Cl)cc1)C(=O)/C=C/c1ccco1,-,25µM,-,-,-,.

# Compound activity: PubChem BioAssay, National Center for Advancing Translational Sciences (NCATS)
